This is an account of results in PubChem BioAssay (NCATS).

Test [1] is described as follows: Quantitative High-Throughput drug screen in 47 multiple myeloma cell lines against the NCATS MIPE library collection: Karpas417_ECACC cell viability assay (AID 1918961). The conditions noted are these: Karpas417 myeloma viability, CellTiter-Glo ATP luminescence, 48 h; viability (% of DMSO): at 45.8 µM (top of the series). The procedure, abridged:
(§1)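 Myeloma cells (500 per well) were exposed to MIPE 4.0 compounds by pin transfer and incubated 48 hours at 37C, 5% CO2. Viability was read as ATP by CellTiter-Glo luminescence, normalised to DMSO (100%) and media-only (0%) wells.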
(In general: ATP-based viability assays read luminescence as a measure of living cells.)

Test [2] can be described thus: Quantitative High-Throughput drug screen in 47 multiple myeloma cell lines against the NCATS MIPE library collection: KHM11_PLB cell viability assay (AID 1918962). Note: nearly all actives have a fitted effect of over 35% in size. The conditions noted are these: KHM11 myeloma cell viability, CellTiter-Glo ATP luminescence, 48 h; series mostly up to 45.8 µM. In a few lines:
(§2)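 CellTiter-Glo luminescence (ATP) after 48 h compound exposure, 37C/5% CO2; 500 cells/well; MIPE 4.0 approved/investigational drugs pinned in; DMSO = 100%, media only = 0% viability.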

Test [3] is described as follows: Quantitative High-Throughput drug screen in 47 multiple myeloma cell lines against the NCATS MIPE library collection: JIM3_ECACC cell viability assay (AID 1918963; note: nearly all actives have a fitted effect of over 35% in size). The conditions noted are these: JIM3 myeloma viability, CellTiter-Glo ATP, 48 h; series mostly up to 45.8 µM. The procedure, abridged:
as §2

Test [4] can be described thus: Quantitative High-Throughput drug screen in 47 multiple myeloma cell lines against the NCATS MIPE library collection: JIM1_ECACC cell viability assay (AID 1918964). The conditions noted are these: JIM1 myeloma viability, CellTiter-Glo ATP luminescence, 48 h; series mostly up to 45.8 µM. The procedure, abridged:
as §2

Test [5] is described as follows: Quantitative High-Throughput drug screen in 47 multiple myeloma cell lines against the NCATS MIPE library collection: INA6_PLB cell viability assay (AID 1918965; note: nearly all actives have a fitted effect of over 55% in size). The conditions noted are these: INA6 myeloma viability, CellTiter-Glo ATP luminescence, 48 h; series mostly up to 45.8 µM. The procedure, abridged: as §1
Test [6] is described as follows: Quantitative High-Throughput drug screen in 47 multiple myeloma cell lines against the NCATS MIPE library collection: JJN3_DSMZ cell viability assay (AID 1918966; note: nearly all actives have a fitted effect of over 50% in size). The conditions noted are these: JJN3 myeloma cells viability, CellTiter-Glo ATP, 48 h; series mostly up to 45.8 µM. In a few lines:
as §2

Test [7] in a line: Quantitative High-Throughput drug screen in 47 multiple myeloma cell lines against the NCATS MIPE library collection: H1112_PLB cell viability assay (AID 1918967; note: nearly all actives have a fitted effect of over 30% in size). The conditions noted are these: H1112 myeloma cells viability, ATP luminescence, 48 h; series mostly up to 45.8 µM. In a few lines: as §2
Test [8] can be described thus: Quantitative High-Throughput drug screen in 47 multiple myeloma cell lines against the NCATS MIPE library collection: Karpas25_ECACC cell viability assay (AID 1918968; note: nearly all actives have a fitted effect of over 35% in size). The conditions noted are these: Karpas25 myeloma viability, CellTiter-Glo ATP, 48 h; series mostly up to 45.8 µM. In a few lines:
as §2

Test [9] in a line: Quantitative High-Throughput drug screen in 47 multiple myeloma cell lines against the NCATS MIPE library collection: KMS27_JCRB cell viability assay (AID 1918970). Note: nearly all actives have a fitted effect of over 30% in size. The conditions noted are these: KMS27 myeloma cells, CellTiter-Glo ATP viability, 48 h; viability (% of DMSO): at 45.8 µM (top of the series). In a few lines: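 Luminescent ATP read-out (CellTiter-Glo, 5 min at room temperature) after 48 h compound exposure of 500 KMS27_JCRB cells per well; DMSO wells define full viability and media-only wells zero.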

The nature of test [10]: Quantitative High-Throughput drug screen in 47 multiple myeloma cell lines against the NCATS MIPE library collection: KMS12BM_JCRB cell viability assay (AID 1918971). Note: nearly all actives have a fitted effect of over 35% in size. The conditions noted are these: KMS12BM myeloma viability, CellTiter-Glo ATP, 48 h; series mostly up to 45.8 µM. In a few lines: (§3)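 Approved and investigational drugs from MIPE 4.0 were added by pin tool to 500 cells per well. After 48 hours at 37C, ATP-based CellTiter-Glo luminescence indicated remaining viability.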

A short description of test [11]: Quantitative High-Throughput drug screen in 47 multiple myeloma cell lines against the NCATS MIPE library collection: KMS12PE_JCRB cell viability assay (AID 1918972). Note: nearly all actives have a fitted effect of over 30% in size. The conditions noted are these: KMS12PE myeloma viability, CellTiter-Glo ATP, 48 h; series mostly up to 45.8 µM. The procedure, abridged: as §1
Test [12] is described as follows: Quantitative High-Throughput drug screen in 47 multiple myeloma cell lines against the NCATS MIPE library collection: KMS20_JCRB cell viability assay (AID 1918973). Note: nearly all actives have a fitted effect of over 45% in size. The conditions noted are these: CellTiter-Glo ATP, 48 h; series mostly up to 45.8 µM. In a few lines:
as §2

Test [13] can be described thus: Quantitative High-Throughput drug screen in 47 multiple myeloma cell lines against the NCATS MIPE library collection: KMS26_JCRB cell viability assay (AID 1918975). Note: nearly all actives have a fitted effect of over 45% in size. The conditions noted are these: KMS26 myeloma cells viability, CellTiter-Glo ATP, 48 h; series mostly up to 45.8 µM. The procedure, abridged:
as §3

Test [14] can be described thus: Quantitative High-Throughput drug screen in 47 multiple myeloma cell lines against the NCATS MIPE library collection: MMM1_PLB cell viability assay (AID 1918976). Note: nearly all actives have a fitted effect of over 35% in size. The conditions noted are these: MMM1 myeloma cells viability, CellTiter-Glo, 48 h; series mostly up to 45.8 µM. The procedure, abridged:
(§4)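 Myeloma cells (500/well) treated with MIPE 4.0 compounds for 48 h at 37 °C, 5% CO2. Viability read as ATP via CellTiter-Glo luminescence after 5 min at RT; DMSO-only wells = 100%, media-only = 0% viability.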

Test [15] is described as follows: Quantitative High-Throughput drug screen in 47 multiple myeloma cell lines against the NCATS MIPE library collection: MOLP8_DSMZ cell viability assay (AID 1918977). Note: nearly all actives have a fitted effect of over 45% in size. The conditions noted are these: MOLP8 myeloma viability, CellTiter-Glo ATP luminescence, 48 h; series mostly up to 45.8 µM. In a few lines:
as §4

Test [16] is described as follows: Quantitative High-Throughput drug screen in 47 multiple myeloma cell lines against the NCATS MIPE library collection: NCIH929_DSMZ cell viability assay (AID 1918978). Note: nearly all actives have a fitted effect of over 35% in size. The conditions noted are these: NCI-H929 myeloma viability, CellTiter-Glo ATP, 48 h; series mostly up to 45.8 µM. In a few lines: as §4
A short description of test [17]: Quantitative High-Throughput drug screen in 47 multiple myeloma cell lines against the NCATS MIPE library collection: OCIMY1_PLB cell viability assay (AID 1918979). Note: nearly all actives have a fitted effect of over 35% in size. The conditions noted are these: OCI-MY1 myeloma viability, CellTiter-Glo ATP, 48 h; series mostly up to 45.8 µM. The procedure, abridged: as §4
A short description of test [18]: Quantitative High-Throughput drug screen in 47 multiple myeloma cell lines against the NCATS MIPE library collection: MM1R_ATCC cell viability assay (AID 1918981). Note: nearly all actives have a fitted effect of over 35% in size. The conditions noted are these: MM1R multiple myeloma cells, CellTiter-Glo viability, 48 h; series mostly up to 45.8 µM. In a few lines:
as §4

The nature of test [19]: Quantitative High-Throughput drug screen in 47 multiple myeloma cell lines against the NCATS MIPE library collection: MM1S_ATCC cell viability assay (AID 1918980). Note: nearly all actives have a fitted effect of over 45% in size. The conditions noted are these: MM1S myeloma viability, CellTiter-Glo ATP luminescence, 48 h; series mostly up to 45.8 µM. In a few lines:
as §4

Test [20] in a line: Quantitative High-Throughput drug screen in 47 multiple myeloma cell lines against the NCATS MIPE library collection: KMS21BM_JCRB cell viability assay (AID 1918974). The conditions noted are these: ATP luminescence, 48 h; viability: at 45.8 µM (top of the series). In a few lines:
as §2

Inconclusive results are not listed. Calls of active or inactive are those of the source. Calls come from the whole dose curve; as a rule, active = well fitted curve in the direction sought with a large enough effect; inconclusive = small, poorly fitted or top-dose-only effect, or another doubt; inactive = no such curve, though single readings can be large; an effect the other way counts as inactive or inconclusive.
Potency is the fitted concentration of half-maximal effect.

On to `CCc1cnn2c(NCc3ccc[n+]([O-])c3)cc(N3CCCC[C@@H]3CCO)nc12`, for which the Potency in test [1] was 20.9 nM (active); in test [2] it was 18.7 nM (active); in [3], 0.0264 µM (active); in [4], 0.0148 µM (active); in test [5], 0.0235 µM (active); in [6], 0.0118 µM (active). Further, the Potency is 0.0264 µM (active) in [7]; 0.0332 µM (active) in test [8]; 0.0187 µM (active) in test [9]; 26.4 nM (active) in test [10]; 0.0332 µM (active) in [11]; 0.0209 µM (active) in [12]. Besides, the Potency was 0.0187 µM (active) in test [13]; 0.0296 µM (active) in test [14]; 0.0118 µM (active) in [15]; 0.0235 µM (active) in test [16]; 0.0332 µM (active) in test [17]; 0.0166 µM (active) in test [18].
As to `COc1ccc(S(=O)(=O)Nc2cc(-c3c(O)ccc4ccccc34)c(O)c3ccccc23)cc1`, the Potency in test [1] is 1660 nM (active); in [3], 9.35 µM (active); in [4] it was 3.32 µM (active); in test [5], 2.96 µM (active); in test [6], 8.33 µM (active); in test [7] it was 9.35 µM (active). Further, the Potency in [8] was 5.26 µM (active); in [9], 14.8 µM (active); in test [11], 13.2 µM (active); in test [12] it was 9.35 µM (active); in test [13] it was 14.8 µM (active); in test [14], 16.6 µM (active). Also, the Potency in test [15] was 7.43 µM (active); in test [16], 3.32 µM (active); in test [17], 10.5 µM (active); in [19], 2.35 µM (active); in test [18], 23.5 µM (active).
For the molecule `C[C@H]1COc2c(N3CCN(C)CC3)c(F)cc3c(=O)c(C(=O)O)cn1c23`, the Potency entry in [1], in test [3], in test [4], in test [5], in test [7] and in test [8] was “inactive” each time. For the same molecule, the Potency result in test [10], in test [12], in test [13], in test [16], in [17] and in test [19] was “inactive” in each case. Further, the Potency result in [18] is “inactive”.
Consider `O=C(Nc1nnc(-c2ccco2)o1)c1cc(-c2ccccc2)nc2ccccc12`, for which the Potency is 23500 nM (active) in [1]; 18.7 µM (active) in test [3]; 18.7 µM (active) in [4]; 16.6 µM (active) in test [5]; 20.9 µM (active) in [6]; 18.7 µM (active) in test [7]. For the same molecule, the Potency was 18.7 µM (active) in test [8]; 16.6 µM (active) in [9]; 18.7 µM (active) in test [11]; 16.6 µM (active) in [12]; 23.5 µM (active) in [20]; 18.7 µM (active) in [16].
With `CCC[C@H]1C[C@H](C(=O)N[C@@H]([C@@H]2O[C@@H](SC)[C@@H](O)[C@@H](O)[C@@H]2O)[C@H](C)Cl)N(C)C1`, in [1], the Potency was 9.3 nM (active). In addition, the Potency entry in test [2], in test [3], in test [7], in test [8], in test [9] and in test [11] was “inactive” each time. In addition, the Potency entry in test [12], in test [15], in [16], in [17], in test [19] and in [18] was “inactive” in each case.
As to `O=c1[nH]c(=O)n([C@H]2C[C@@H](O)[C@@H](CO)O2)cc1C=CBr`, the viability (% of DMSO) in [1] was 90.1% (active). For the same molecule, the Potency result in test [3], in [4], in [5], in [6], in test [7] and in test [8] was “inactive” each time. For the same molecule, the Potency result in [9], in test [11], in test [12] and in [15] was “inactive” throughout.
